Source: PubChem BioAssay (NCI)
About 83,000 compounds went through this panel and 20% of them were active in at least one assay; those are over-represented in the sample as a whole.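 For each line, cells grew in 96-well plates with the test compound present at a single concentration for 48 hours.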 Activity calls are given as the source filed them. How the source made its calls: active means growth percent below 10; inactive means the rest.

Tests used:
Experiment in all cases: NCI-60 one-dose screen, 48 h (100 = growth as untreated, 0 = no growth, -100 = all killed)
Details in all cases: 10 µM unless noted
T-47D breast = test system: T-47D breast
BT-549 breast = test system: BT-549 breast
MDA-MB-435 melanoma = test system: MDA-MB-435 melanoma
SW-620 colon = test system: SW-620 colon
MCF7 breast = test system: MCF7 breast
HCT-116 colon = test system: HCT-116 colon
HCC-2998 colon = test system: HCC-2998 colon
KM12 colon = test system: KM12 colon

Measured: growth

COc1ccccc1S(=O)(=O)Nc1ccc2c3c(cc(CCC(=O)NCCCCNc4cccc5c4C(=O)N(C4CCC(=O)NC4=O)C5=O)cc13)C(=O)N2C (stereo unspecified)
inactive: MDA-MB-435 melanoma 23.2% | HCT-116 colon 46.2% | HCC-2998 colon 10.9% | KM12 colon 20.2%
active: T-47D breast 3.74% | BT-549 breast -10.9% | SW-620 colon 7.68% | MCF7 breast 6.07%

COc1ccc(/C=C/C(c2cc(OC)c(OC)c(OC)c2)n2cncn2)cc1O (stereo unspecified)
inactive: T-47D breast 34.4% | BT-549 breast 36.6% | SW-620 colon 27.6% | MCF7 breast 21.2% | HCT-116 colon 10.5% | HCC-2998 colon 67.7% | KM12 colon 26.7%
active: MDA-MB-435 melanoma -33%

Fc1ccc2[nH]cc(-c3nc(-c4c[nH]c5c(Cl)nccc45)cs3)c2c1
inactive: T-47D breast 35.1% | BT-549 breast 75.1% | MDA-MB-435 melanoma 60.4% | MCF7 breast 45.8% | HCT-116 colon 39.6% | HCC-2998 colon 56.2% | KM12 colon 33.2%
active: SW-620 colon 2.51%

C/C(=C(\c1ccc(OCCN2CCCCCC2)cc1)c1ccc(OC(=O)c2ccccc2)cc1)c1ccc(Cl)cc1
inactive: T-47D breast 42.6% | BT-549 breast 68.5% | MDA-MB-435 melanoma 56% | SW-620 colon 25.8% | MCF7 breast 14.5% | HCT-116 colon 17.9% | HCC-2998 colon 60.7% | KM12 colon 32.1%

CCN(CC)c1ccc(-c2cc(-c3cc(OC)c(OC)c(OC)c3)nc(N3CCC(O)CC3)c2C#N)cc1
active: T-47D breast 2.08% | BT-549 breast -1.42% | MDA-MB-435 melanoma -40.8% | SW-620 colon 9.95% | MCF7 breast -33.3% | HCT-116 colon -51% | HCC-2998 colon -10.5% | KM12 colon -26.8%

O=S(Nc1ccccc1)c1ccc(Cl)cc1 (stereo unspecified)
inactive: T-47D breast 90.7% | BT-549 breast 110% | MDA-MB-435 melanoma 90.4% | SW-620 colon 86.8% | MCF7 breast 101% | HCT-116 colon 92.1% | HCC-2998 colon 95.4% | KM12 colon 109%

O=S(=O)(Nc1cc(F)cc(F)c1)c1ccc(-c2cnc(C3CC3)o2)cc1
inactive: T-47D breast 29.8% | BT-549 breast 36.1% | SW-620 colon 17.2% | MCF7 breast 14.3% | HCT-116 colon 19.1% | HCC-2998 colon 67.3% | KM12 colon 19.2%
active: MDA-MB-435 melanoma -23.6%

COc1cc([C@@H](CCO)C[C@H](C)c2ccc3ccccc3c2)cc(OC)c1OC
active: MDA-MB-435 melanoma 2.44%
inactive: T-47D breast 45.3% | BT-549 breast 26% | SW-620 colon 18.9% | MCF7 breast 18.8% | HCT-116 colon 18.7% | HCC-2998 colon 56.1% | KM12 colon 26.3%

NS(=O)(=O)c1ccc(C(=O)N=Nc2c(O)[nH]c3ccc(Cl)cc23)cc1
inactive: T-47D breast 97.2% | BT-549 breast 98.8% | MDA-MB-435 melanoma 105% | SW-620 colon 100% | MCF7 breast 89.2% | HCT-116 colon 99.4% | HCC-2998 colon 114% | KM12 colon 102%

c1cc(OCCN2CCCCCC2)ccc1CNc1ccc2nc(CCC3CCCCC3)[nH]c2c1
inactive: T-47D breast 31.6% | BT-549 breast 76.5% | MDA-MB-435 melanoma 40.6% | SW-620 colon 28.8% | HCT-116 colon 22.9% | KM12 colon 65.6%
active: MCF7 breast 5.67% | HCC-2998 colon -4.87%

CCOC(=O)CNC1=C(Cl)C(=O)N(Cc2ccc(Cl)cc2)C1=O
inactive: T-47D breast 93.3% | BT-549 breast 109% | MDA-MB-435 melanoma 105% | SW-620 colon 99.8% | MCF7 breast 99.7% | HCT-116 colon 102% | HCC-2998 colon 103% | KM12 colon 110%

O=C1NC(=O)C(c2coc3cc(Br)ccc23)=C1c1c[nH]c2ccccc12
inactive: T-47D breast 34.7% | BT-549 breast 67.9% | SW-620 colon 35.4% | MCF7 breast 30.4% | HCT-116 colon 27.3% | HCC-2998 colon 108% | KM12 colon 31.7%
active: MDA-MB-435 melanoma -7.93%

Cc1[nH]n(-c2cccc(Cl)c2)c(=O)c1/C=C1\C=c2ccccc2=CC1=O
active: T-47D breast -7.69% | MCF7 breast 8.67% | HCT-116 colon 8.69% | HCC-2998 colon -22.2%
inactive: BT-549 breast 90.2% | MDA-MB-435 melanoma 20.7% | SW-620 colon 31% | KM12 colon 21.2%

Cc1ccccc1N1CCN(C(=S)c2ccccc2)CC1
inactive: T-47D breast 89.1% | BT-549 breast 88.5% | MDA-MB-435 melanoma 103% | SW-620 colon 98.3% | MCF7 breast 88.2% | HCT-116 colon 91.9% | HCC-2998 colon 75.3% | KM12 colon 112%

Cc1ccc(C2CC(c3cccc(Nc4ccncc4)c3)=Nc3c(N)nc(N)nc3N2)cc1 (stereo unspecified)
inactive: T-47D breast 89% | BT-549 breast 114% | MDA-MB-435 melanoma 21.7% | SW-620 colon 30.4% | MCF7 breast 37.7% | HCT-116 colon 22.3% | HCC-2998 colon 62.4% | KM12 colon 51.7%

COC1C(O)CC(OC2CC(OC3CC(O[C@@H]4C(=O)c5c(cc6cc(OC7CC(OC8CC(O)C(O)C(C)O8)C(O)C(C)O7)c(C)c(O)c6c5O)CC4[C@H](OC)C(=O)C(C)=O)OC(C)C3O)OC(C)C2O)OC1C (stereo partly specified)
active: T-47D breast -4.93% | BT-549 breast -18.8% | MDA-MB-435 melanoma -74.8% | SW-620 colon 8.3% | MCF7 breast 3.16% | HCT-116 colon 4.47% | HCC-2998 colon -14.3%
inactive: KM12 colon 13%

COc1ccc(C/C(C)=C(\c2ccc(O)cc2)c2ccc(OCCN3CCCCC3)cc2)cc1
inactive: T-47D breast 53.8% | BT-549 breast 88.3% | MDA-MB-435 melanoma 82.1% | SW-620 colon 91.6% | MCF7 breast 35.2% | HCT-116 colon 46.5% | HCC-2998 colon 80.8% | KM12 colon 91.1%

Cc1nc2sc(C(=O)Nc3ccccn3)c(N)c2cc1C(C)O (stereo unspecified)
inactive: T-47D breast 73.1% | BT-549 breast 85.1% | SW-620 colon 48.8% | MCF7 breast 29.6% | HCT-116 colon 48.1% | HCC-2998 colon 74.8% | KM12 colon 37.5%
active: MDA-MB-435 melanoma -31.6%

O=C1Nc2ccccc2/C1=N/N1C(=O)CN(CCCl)C1=O
inactive: T-47D breast 102% | BT-549 breast 111% | MDA-MB-435 melanoma 98.9% | SW-620 colon 95.1% | MCF7 breast 93.8% | HCT-116 colon 98.6% | HCC-2998 colon 104% | KM12 colon 113%

CC(C)=CC(=O)N[C@H]1CC[C@]2(C)C3CC[C@]4(C)C(C(C)N(C)C)=CCC4C3CCC2[C@H]1O (stereo partly specified)
inactive: T-47D breast 38.6% | BT-549 breast 54.4% | MCF7 breast 11.4% | HCC-2998 colon 35.8% | KM12 colon 23.2%
active: MDA-MB-435 melanoma -33.8% | SW-620 colon -23.5% | HCT-116 colon 2.25%

CCOC(=O)C(CCN(C)C)c1ccccc1 (stereo unspecified)
inactive: T-47D breast 103% | BT-549 breast 97.3% | MDA-MB-435 melanoma 107% | SW-620 colon 108% | MCF7 breast 92.7% | HCT-116 colon 104% | HCC-2998 colon 96.3% | KM12 colon 104%

Cn1cc(-c2csc(-c3cn(C)c4ccccc34)n2)c2cnccc21
inactive: T-47D breast 67.4% | BT-549 breast 87.8% | MCF7 breast 10.5% | KM12 colon 26.6%
active: MDA-MB-435 melanoma -79.4% | SW-620 colon -47.6% | HCT-116 colon -74.6% | HCC-2998 colon -63.4%

O=C1/C(=C/c2cccc(Br)c2)COc2ccc(O)cc21
active: SW-620 colon -21.2% | MCF7 breast 6.98% | HCT-116 colon 6.67%
inactive: T-47D breast 19.6% | BT-549 breast 47.7% | MDA-MB-435 melanoma 25.1% | HCC-2998 colon 86.2% | KM12 colon 28%

Cc1oc(-c2ccc(Cl)cc2)nc1C1=NN(C(=O)c2ccncc2)C(c2ccccc2)C1 (stereo unspecified)
inactive: T-47D breast 97% | BT-549 breast 89.7% | MDA-MB-435 melanoma 95.9% | SW-620 colon 95.2% | MCF7 breast 94% | HCT-116 colon 93.8% | HCC-2998 colon 102% | KM12 colon 90.6%

CCN(CC)CCOc1ccc(C(=O)/C=C\c2ccc(Cl)cc2Cl)cc1
active: SW-620 colon -55.1% | MCF7 breast -48.1% | HCT-116 colon -90.2% | KM12 colon -43.2%
inactive: T-47D breast 29.9% | BT-549 breast 31.6% | MDA-MB-435 melanoma 27.3% | HCC-2998 colon 24.2%

N#Cc1ccccc1-c1ccc(CN2C(=O)S/C(=C\c3ccc(Br)cc3)C2=O)cc1
inactive: T-47D breast 85.3% | BT-549 breast 95.9% | MDA-MB-435 melanoma 94.5% | SW-620 colon 103% | MCF7 breast 95% | HCT-116 colon 105% | HCC-2998 colon 98.9% | KM12 colon 98.9%

COc1cc2c(c(OC)c1OC)CCC(c1cccc(C(=O)Nc3ccc(Br)cc3)c1)O2 (stereo unspecified)
inactive: T-47D breast 28.9% | BT-549 breast 69% | MDA-MB-435 melanoma 81.9% | SW-620 colon 88.7% | MCF7 breast 67.1% | HCT-116 colon 60.6% | HCC-2998 colon 71.5% | KM12 colon 65.2%

O=C(c1ccc(Br)cc1)C(Br)C(c1ccc(Cl)cc1)C(c1ccccc1)[N+](=O)[O-] (stereo unspecified)
inactive: T-47D breast 76.9% | BT-549 breast 105% | MDA-MB-435 melanoma 95.9% | SW-620 colon 96.4% | MCF7 breast 84.5% | HCC-2998 colon 125% | KM12 colon 92.7%

CN(C)CCn1c(=O)c2ccccc2n2nc3ccccc3c12
inactive: T-47D breast 99.8% | BT-549 breast 103% | MDA-MB-435 melanoma 100% | SW-620 colon 64.2% | MCF7 breast 72.6% | HCT-116 colon 71.1% | HCC-2998 colon 99.8% | KM12 colon 95%
